According to PubChem BioAssay (Tox21):
“And” between values parts separate entries of the source, which are not always exact repeats. Identical values can stand only once. Inconclusive results are not listed. Where a call stands in place of a potency, no number is given. A structure can be active in one record and inactive in another. The source made the active and inactive calls. Unless noted, the call rests on the fitted dose curve; in most records, active means well fitted curve in the direction sought with a large enough effect in the repeat runs; inconclusive means weak or mixed curves; inactive means no such curve, though single readings can be large; an effect the other way counts as inactive or inconclusive.

Columns and labels:
[1] = qHTS assay to identify small molecule agonists of the peroxisome proliferator-activated receptor delta (PPARd) signaling pathway - cell viability counter screen (AID 743211); further: nearly all actives have a fitted effect of over 55% in size; further: potency means the concentration at half of the fitted maximal effect
In short: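 Viability was measured as CellTiter-Glo luminescence (30 min, room temperature) in the same wells as the beta-lactamase readout. GeneBLAzer PPARd UAS-bla HEK293H cells received compound after 5 h plating and were incubated 17 h at 37 C.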

[2] = biological target: Peroxisome proliferator-activated receptor delta (Homo sapiens) (UniProt Q03181); assay: qHTS assay to identify small molecule agonists of the peroxisome proliferator-activated receptor delta (PPARd) signaling pathway (AID 743212; calls by dose curve)
Sequence of Peroxisome proliferator-activated receptor delta (Homo sapiens) (Q03181 whole entry, looked up): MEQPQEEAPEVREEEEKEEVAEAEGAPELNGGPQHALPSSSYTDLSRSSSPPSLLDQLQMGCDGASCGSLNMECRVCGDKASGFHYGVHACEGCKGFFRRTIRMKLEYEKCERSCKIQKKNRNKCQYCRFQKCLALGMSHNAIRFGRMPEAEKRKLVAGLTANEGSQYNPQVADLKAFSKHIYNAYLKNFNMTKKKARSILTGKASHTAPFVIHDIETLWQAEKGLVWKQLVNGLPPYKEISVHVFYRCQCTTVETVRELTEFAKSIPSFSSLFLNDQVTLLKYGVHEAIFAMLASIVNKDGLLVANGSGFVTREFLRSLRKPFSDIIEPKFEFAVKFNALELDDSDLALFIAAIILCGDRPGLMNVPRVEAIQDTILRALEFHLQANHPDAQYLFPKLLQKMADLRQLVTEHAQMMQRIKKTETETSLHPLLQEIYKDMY
In short: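 Read-out: beta-lactamase FRET fluorescence after 2 h room-temperature incubation with LiveBLAzer B/G substrate. Cells were HEK293H carrying a UAS-bla reporter for PPARd, treated at 37 C with DMSO-dissolved compounds.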

[3] = qHTS assay to identify small molecule antagonists of the peroxisome proliferator-activated receptor delta (PPARd) signaling pathway - cell viability counter screen (AID 743213); further: nearly all actives have a fitted effect of over 50% in size; further: potency means the concentration at half of the fitted maximal effect
In short: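 Agonist-stimulated (L165041, 300 nM final) HEK293H PPARd UAS-bla cells are exposed to compounds for 17 h at 37 C, and ATP-based luminescence (CellTiter-Glo) from the same wells reports cytotoxicity.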

[4] = biological target: Peroxisome proliferator-activated receptor delta (Homo sapiens) (UniProt Q03181); assay: qHTS assay to identify small molecule antagonists of the peroxisome proliferator-activated receptor delta (PPARd) signaling pathway (AID 743215; active means well fitted inhibition curve with a large enough effect in the signal ratio in the repeat runs, not every such curve was filed as active; the % refers to the signal ratio; further: potency means the concentration at half of the fitted maximal effect)
In short: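 Screen format: qHTS, antagonist mode. HEK293H PPARd-bla cells received compound and 300 nM L165041 (final), 17 h, 37 C. Beta-lactamase detected via FRET substrate fluorescence, 2 h, room temperature.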

[5] = biological target: Bile acid receptor (Homo sapiens) (UniProt Q96RI1); assay: qHTS assay to identify small molecule antagonists of the farnesoid-X-receptor (FXR) signaling pathway (AID 743217; active means well fitted inhibition curve with a large enough effect in the signal ratio in the repeat runs, not every such curve was filed as active; the % refers to the signal ratio)
Sequence of Bile acid receptor (Homo sapiens) (Q96RI1 whole entry, looked up): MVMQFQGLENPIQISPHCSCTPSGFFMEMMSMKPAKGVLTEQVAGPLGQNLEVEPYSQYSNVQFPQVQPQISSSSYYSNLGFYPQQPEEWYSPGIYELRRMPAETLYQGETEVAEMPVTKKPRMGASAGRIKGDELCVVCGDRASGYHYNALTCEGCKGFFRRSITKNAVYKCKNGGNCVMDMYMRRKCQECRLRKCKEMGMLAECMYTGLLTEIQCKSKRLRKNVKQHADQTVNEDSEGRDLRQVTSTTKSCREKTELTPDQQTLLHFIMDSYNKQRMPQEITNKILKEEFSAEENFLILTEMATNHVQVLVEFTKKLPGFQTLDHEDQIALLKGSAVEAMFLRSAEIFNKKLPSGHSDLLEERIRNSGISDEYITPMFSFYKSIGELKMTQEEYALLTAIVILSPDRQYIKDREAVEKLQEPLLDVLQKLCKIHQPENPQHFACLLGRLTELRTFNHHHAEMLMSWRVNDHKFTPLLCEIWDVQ
In short: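 Quantitative HTS, beta-lactamase reporter format: FXR-UAS-bla HEK 293T cells co-treated 16 h at 37 °C with compounds and 50 uM final chenodeoxycholic acid, then read by B/G FRET fluorescence.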

[6] = qHTS assay to identify small molecule agonists of the farnesoid-X-receptor (FXR) signaling pathway - cell viability counter screen (AID 743218); further: nearly all actives have a fitted effect of over 45% in size; further: potency means the concentration at half of the fitted maximal effect
In short: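 Same-well cytotoxicity check on FXR-UAS-bla HEK 293T cells: 5 h attachment, 16 h compound at 37 C, CellTiter-Glo luminescence read at room temperature after 30 min.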

[7] = biological target: Bile acid receptor (Homo sapiens) (UniProt Q96RI1); assay: qHTS assay to identify small molecule agonists of the farnesoid-X-receptor (FXR) signaling pathway (AID 743220; active means well fitted activation curve with a large enough effect in the signal ratio in the repeat runs, not every such curve was filed as active; the % refers to the signal ratio)
In short: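 FXR-UAS-bla HEK 293T cells carrying a UAS-driven beta-lactamase reporter were plated for 5 h at 37C/5% CO2, then exposed to DMSO-dissolved Tox21 10K compounds for 16 h at 37C. A LiveBLAzer B/G FRET substrate was loaded for 2 h at room temperature before fluorescence reading.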

[8] = qHTS assay to identify small molecule antagonists of the farnesoid-X-receptor (FXR) signaling pathway - cell viability counter screen (AID 743221; active means well fitted cell-killing curve with a large enough effect in the repeat runs, not every such curve was filed as active; further: nearly all actives have a fitted effect of over 50% in size; further: potency means the concentration at half of the fitted maximal effect)
In short: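 Cytotoxicity counter screen run in the FXR-bla reporter wells: HEK 293T cells exposed to compound with 50 uM (final) chenodeoxycholic acid for 16 h, 37 C, then viability measured by CellTiter-Glo luminescence after 30 min, room temperature.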

[9] = biological target: Vitamin D3 receptor (Homo sapiens) (UniProt P11473); assay: qHTS assay to identify small molecule agonists of the vitamin D receptor (VDR) signaling pathway (AID 743222; calls by dose curve)
Sequence of Vitamin D3 receptor (Homo sapiens) (P11473 whole entry, looked up): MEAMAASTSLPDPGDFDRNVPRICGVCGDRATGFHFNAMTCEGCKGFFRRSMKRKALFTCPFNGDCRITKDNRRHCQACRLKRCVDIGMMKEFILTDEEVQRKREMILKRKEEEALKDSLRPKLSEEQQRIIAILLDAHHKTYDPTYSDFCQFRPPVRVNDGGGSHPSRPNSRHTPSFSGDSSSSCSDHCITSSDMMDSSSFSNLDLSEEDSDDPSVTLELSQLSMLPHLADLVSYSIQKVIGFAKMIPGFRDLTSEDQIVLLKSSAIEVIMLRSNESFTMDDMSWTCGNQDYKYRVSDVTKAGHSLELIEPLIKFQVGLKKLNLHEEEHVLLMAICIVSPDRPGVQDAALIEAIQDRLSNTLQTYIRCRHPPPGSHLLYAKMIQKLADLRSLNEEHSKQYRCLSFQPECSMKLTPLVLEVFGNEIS
In short: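 Using LiveBLAzer B/G FRET detection, agonism was scored in VDR-bla cells exposed overnight (16 h, 37C) to DMSO-dissolved compounds; substrate incubation was 2 h at room temperature.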

[10] = biological target: Vitamin D3 receptor (Homo sapiens) (UniProt P11473); assay: qHTS assay to identify small molecule antagonists of the vitamin D receptor (VDR) signaling pathway (AID 743223; active means well fitted inhibition curve with a large enough effect in the signal ratio in the repeat runs, not every such curve was filed as active; the % refers to the signal ratio; further: potency means the concentration at half of the fitted maximal effect)
In short: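 Antagonist mode: compound added to VDR-bla cells alongside agonist 1alpha,25-dihydroxyvitamin D3 (3 nM final), incubation 16 h at 37C. Read-out is LiveBLAzer FRET fluorescence, 2 h at room temperature.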

[11] = qHTS assay to identify small molecule antagonists of the vitamin D receptor (VDR) signaling pathway - cell viability counter screen (AID 743225); further: nearly all actives have a fitted effect of over 50% in size; further: potency means the concentration at half of the fitted maximal effect
In short: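 Cytotoxicity counter screen read by CellTiter-Glo luminescence (30 min, room temperature) in the same wells as the VDR-bla antagonist readout. HEK 293T VDR-UAS-bla cells had 16 h at 37C with compound and 3 nM (final) 1-alpha,25-dihydroxyvitamin D3, then 2 h with FRET substrate.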

[12] = qHTS assay to identify small molecule agonists of the endoplasmic reticulum stress response signaling pathway - cell viability counter screen (AID 1159517; calls by dose curve; further: nearly all actives have a fitted effect of over 50% in size; further: potency means the concentration at half of the fitted maximal effect)
In short: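 Steps: seed 1,500 ESRE-bla HeLa cells per well; incubate overnight at 37 C, 5% CO2; add compounds in DMSO for 5 hr; run FRET substrate 2 hr RT; add CellTiter-Glo, wait 30 min, read luminescence.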

[13] = qHTS assay to identify small molecule agonists of the AP-1 signaling pathway - cell viability counter screen (AID 1159525; calls by dose curve; further: nearly all actives have a fitted effect of over 55% in size; further: potency means the concentration at half of the fitted maximal effect)
In short: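 Same-well cytotoxicity counter screen of the Tox21 10K library in ME-180 cells. The readout is ATP-dependent luminescence after 5 h compound treatment. Data are normalised to DMSO and tetra n-octyl ammonium bromide controls.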

[14] = qHTS assay to identify small molecule agonists of the AP-1 signaling pathway (AID 1159526; calls by dose curve)
[15] = biological target: Retinoic acid receptor RXR-alpha (Homo sapiens) (UniProt P19793); assay: qHTS assay to identify small molecule agonists of the RXR signaling pathway (AID 1159527; calls by dose curve; further: nearly all actives have a fitted effect of over 35% in size)
Sequence of Retinoic acid receptor RXR-alpha (Homo sapiens) (P19793 whole entry, looked up): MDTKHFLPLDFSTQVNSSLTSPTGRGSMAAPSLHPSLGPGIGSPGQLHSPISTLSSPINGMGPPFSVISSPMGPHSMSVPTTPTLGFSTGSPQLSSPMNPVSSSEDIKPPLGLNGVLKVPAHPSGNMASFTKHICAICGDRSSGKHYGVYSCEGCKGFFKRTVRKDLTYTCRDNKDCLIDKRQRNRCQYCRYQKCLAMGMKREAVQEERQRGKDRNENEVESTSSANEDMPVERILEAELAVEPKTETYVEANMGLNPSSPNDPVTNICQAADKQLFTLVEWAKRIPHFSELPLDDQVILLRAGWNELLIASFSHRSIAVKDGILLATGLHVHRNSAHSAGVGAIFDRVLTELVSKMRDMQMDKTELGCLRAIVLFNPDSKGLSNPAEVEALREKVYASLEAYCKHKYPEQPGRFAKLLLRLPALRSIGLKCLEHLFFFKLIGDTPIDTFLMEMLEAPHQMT
In short: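 Agonist-mode beta-lactamase reporter assay: HEK 293T RXR-alpha-UAS-bla cells treated 16 hr at 37 C with compounds, 9-cis retinoic acid as positive control. LiveBLAzer FRET substrate, 405 nm excitation, 460/530 nm emission.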

[16] = qHTS assay to identify small molecule antagonists of the retinoid-related orphan receptor gamma (ROR-gamma) signaling pathway - cell viability counter screen (AID 1159520); further: nearly all actives have a fitted effect of over 50% in size; further: potency means the concentration at half of the fitted maximal effect
In short: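 Tet-on ROR gamma CHO cells were given compounds for 2 hr, then doxycycline hyclate at 1 uM final, and incubated 16 hr at 37 C. Viability was measured as ATP content by CellTiter-Glo luminescence.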

[17] = qHTS assay to identify small molecule agonists of the vitamin D receptor (VDR) signaling pathway - cell viability counter screen (AID 743224); further: nearly all actives have a fitted effect of over 50% in size; further: potency means the concentration at half of the fitted maximal effect
In short: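 Counter screen for cytotoxicity: VDR-bla cells at 2,000 cells/well, 16 h compound exposure, then CellTiter-Glo luminescence after the beta-lactamase measurement.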

[18] = biological target: Nuclear receptor ROR-gamma (Homo sapiens) (UniProt P51449); assay: qHTS assay to identify small molecule antagonists of the retinoid-related orphan receptor gamma (ROR-gamma) signaling pathway (AID 1159521)
In short: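 Antagonist read-out: drop in luminescence (ONE-Glo) from an RORE-LUC reporter in CHO cells with doxycycline-inducible ROR-gamma; 2 hr compound pretreatment, 1 uM doxycycline, 16 hr incubation at 37 C.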

Structure (SMILES) | Potency [1] | Potency [2] | Potency [3] | Potency [4] | Potency [5] | Potency [6] | Potency [7] | Potency [8] | Potency [9] | Potency [10] | Potency [11] | Potency [12] | Potency [13] | Potency [14] | Potency [15] | Potency [16] | Potency [17] | Potency [18]
ON=C1CCCC1 | inactive | inactive | inactive | inactive | inactive | inactive | inactive | inactive | inactive | inactive | inactive | inactive | inactive | inactive | inactive |  |  | 
CCCCCCCCCCCCCCCC[N+](C)(C)CCN(Cc1ccc(OC)cc1)c1ncccn1 | 13.3 µM (active) |  |  | inactive |  | 29.8 µM (active) | inactive | 26.6 µM (active) |  | 21.3 µM (active) | 19 µM (active) | 21.3 µM (active) | 21.3 µM (active) |  |  | 29.8 µM (active) |  | 
C/C=C1/C(=O)C[C@H]2[C@@H]3CCC4=CC(=O)CC[C@]4(C)[C@H]3CC[C@]12C |  |  | inactive |  |  | inactive |  | inactive |  |  | inactive |  |  | inactive |  |  | inactive | 
OC1(c2ccc(Cl)c(C(F)(F)F)c2)CCN(CCCC(c2ccc(F)cc2)c2ccc(F)cc2)CC1 | 4.73 µM (active) |  | 11.9 µM (active) | 26.6 µM (active) |  | 9.44 µM (active) |  | 26.6 µM (active) |  |  | 10.7 µM (active) | 8.49 µM (active) | 9.52 µM (active) |  |  | 9.44 µM (active) | 13.3 µM (active) | 
Nc1nc2ccccc2n1Cc1ccc(F)cc1 |  | inactive | inactive |  |  | inactive |  |  | inactive |  | inactive | inactive | inactive |  |  |  | inactive | 
CN(C)c1ccc(SC#N)cc1 | inactive |  | inactive |  | inactive | inactive |  |  | inactive |  |  |  | inactive |  |  | inactive | inactive | 
O=C1CCCCCN1SSN1CCCCCC1=O | inactive | inactive | inactive |  | inactive |  | inactive | inactive |  | inactive |  | inactive |  |  |  |  |  | 24.3 µM (active)
C=C(C)C(=O)OCC(O)COc1ccc(C(C)(C)c2ccc(OCC(O)COC(=O)C(=C)C)cc2)cc1 (stereo not given) | 54.9 µM (active) | inactive | 13.8 µM (active) | 27.5 µM (active) |  |  | inactive |  | inactive |  | 19.5 µM (active) | inactive |  |  |  |  | 12.3 µM (active) | 24.3 µM (active)
CCCCN1CCCC[C@H]1C(=O)Nc1c(C)cccc1C |  | inactive |  | inactive |  | inactive |  |  | inactive | inactive | inactive | inactive | inactive |  | inactive | inactive | inactive | 
Oc1ccc(Cl)cc1Sc1cc(Cl)ccc1O | 19.5 µM (active) and 26.6 µM (active) |  | 24.5 µM (active) |  |  | 34.6 µM (active) and 29.8 µM (active) | inactive |  | inactive | inactive | 30.8 µM (active) |  | 54.8 µM (active) and inactive |  |  |  | 21.8 µM (active) and 23.7 µM (active) | 19.3 µM (active) and 13.3 µM (active)
CCCCCCCCCCCCCCCCCC[N+](C)(C)Cc1ccccc1 | 11.1 µM (active) |  | 13.9 µM (active) |  |  | 19.7 µM (active) |  | 27.8 µM (active) |  | 22.1 µM (active) | 7.84 µM (active) |  | 39.3 µM (active) |  |  | 27.6 µM (active) | 13.9 µM (active) | 
Fc1ccc([C@@H]2CCNC[C@H]2COc2ccc3c(c2)OCO3)cc1 | 13.3 µM (active) | inactive |  |  | inactive |  | inactive |  |  |  |  | inactive |  |  |  | inactive |  | 
[Cl][Bi]([Cl])([c]1ccccc1)([c]1ccccc1)[c]1ccccc1 | 5.46 µM (active) |  | 4.87 µM (active) |  |  | 5.46 µM (active) |  | 10.9 µM (active) |  |  | 2.44 µM (active) | 38.7 µM (active) |  |  |  | 12.1 µM (active) |  | 2.16 µM (active)
C[C@@H](NCCCc1cccc(C(F)(F)F)c1)c1cccc2ccccc12 | 11.9 µM (active) |  | 26.6 µM (active) | 29.8 µM (active) |  | 29.8 µM (active) | inactive |  |  |  | 23.9 µM (active) | 23.9 µM (active) | 23.9 µM (active) |  |  | 29.8 µM (active) | 29.8 µM (active) | 
